Data as given in PubChem BioAssay AID651660 (Broad Institute, 2012).
The whole screen tested about 1,900 compounds, of which about 15 (0.8%) were called active. The entries come from a sample that favours actives as a whole. Values without a mark were called inactive.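 How the source made its calls: active means every replicate shows at least 50% inhibition; inconclusive means mean inhibition at least 50% but some replicate below; inactive means the rest.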

biological target: DNA repair protein RAD52 homolog (Homo sapiens) (UniProt P43351); experiment: inhibition of RAD52-mediated strand annealing – biochemical, FRET, single point, primary screen (AID 651660); conditions: Recombinant RAD52 ssDNA annealing, FRET fluorescence, 30 min; at 18.7 µM; stronger effect = higher value;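 further: 0% = median of neutral control wells and 100% = median of positive control wells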
Sequence (P43351 whole entry, looked up): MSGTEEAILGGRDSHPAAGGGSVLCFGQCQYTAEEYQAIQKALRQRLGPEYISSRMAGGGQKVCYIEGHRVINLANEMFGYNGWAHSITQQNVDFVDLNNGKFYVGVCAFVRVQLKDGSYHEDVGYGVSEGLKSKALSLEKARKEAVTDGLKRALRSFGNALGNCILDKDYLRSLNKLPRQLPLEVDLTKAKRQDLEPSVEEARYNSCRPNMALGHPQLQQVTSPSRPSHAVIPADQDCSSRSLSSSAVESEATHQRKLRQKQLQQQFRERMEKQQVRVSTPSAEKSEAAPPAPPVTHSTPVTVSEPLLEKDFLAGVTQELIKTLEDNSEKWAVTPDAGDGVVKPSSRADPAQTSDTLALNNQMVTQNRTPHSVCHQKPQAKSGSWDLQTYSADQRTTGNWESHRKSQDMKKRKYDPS

Structure (SMILES)	inhibition
c1cnc2c(c1)ccc1ncccc12	-3.46%
CCNC(=S)N(C)CCc1cc2c(c(OC)c1C=C1C(=O)N(C)C(=O)N(C)C1=O)OCO2	-15%
CCC1(c2ccccc2)C(=O)N(COC)C(=O)N(COC)C1=O	-5.47%
CC(C)(C)C(O)C(Oc1ccc(Cl)cc1)n1cncn1 (stereo not given)	-119%
COc1cc2c3cc1Oc1cc(ccc1O)C[C@@H]1c4c(cc(OC)c(O)c4Oc4ccc(cc4)C[C@H]3N(C)CC2)CCN1C	77.6% (active)
NCCc1c[nH]c2ccc(F)cc12	0.119%
C[N+]1(C)CCOC(O)(c2ccc(-c3ccc(C4(O)C[N+](C)(C)CCO4)cc3)cc2)C1 (stereo not given)	61.8% (active)
C=C1[C@@H](C)[C@H]2[C@H](Cc3ccccc3)NC(=O)[C@]23OC(=O)/C=C/[C@H](O)CCC[C@@H](C)C/C=C/[C@H]3[C@@H]1O	-0.777%
CN1C(=O)N(C)C(=O)C2(Cc3ccccc3N3CCOCC32)C1=O (stereo not given)	-0.534%
O=C1NCCN2CCCC12 (stereo not given)	-1.15%
